PubChem BioAssay AID686979 (National Center for Advancing Translational Sciences (NCATS), 2013)
Screen size: about 420,000 compounds; about 50,000 (12%) were called active. Entries that show only a call come without a potency. Another 26% or so got no clear call; they are omitted. Many of the other results were omitted from the sample, so actives are more common in it than they were. A number with no mark means an inactive call. Calls come from the whole dose curve; as a rule, active = well fitted inhibition curve with a large enough effect; inconclusive = small, poorly fitted or top-dose-only effect; inactive = flat fitted curve, though single readings scatter. Where a SMILES comes first, the peptide text is derived from it. [ ]: non-standard residue; d: D form. ξ: configuration not given here. ξM = CSCCC(N)C(=O)O

assay: qHTS for Inhibitors of human tyrosyl-DNA phosphodiesterase 1 (TDP1): qHTS in cells in presence of CPT; conditions: chicken DT40 Tdp1-/-;hTDP1 cells + 20 nM CPT, ATP luminescence, 48 h; series mostly up to 46.2 µM; note: nearly all actives have a fitted effect of over 55% in size
Outline: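 Cell growth measured by CellTiter-Glo luminescence after a minimum 48 h, 37 C compound exposure with 20 nM CPT in Tdp1-knockout DT40 cells stably expressing hTDP1, seeded 400/well; qHTS titration format.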
Potency is the fitted concentration of half-maximal effect.

Compound | Potency | activity change, negative = growth inhibition
CCCNc1ncnc2sc(C)c(C)c12 | 16.4 µM (active) | –
N#C/C(=C\N1CCOCC1)S(=O)(=O)c1ccc(Cl)cc1 | inactive | –
O=C(Nc1ccccc1)N1CCC(C(=O)N2CCN(Cc3ccccc3)CC2)CC1 | inactive | –
O=C(NNC(=O)c1ccccc1[N+](=O)[O-])Nc1ccccc1C(F)(F)F | inactive | –
COc1ccc(S(=O)(=O)N2CCSCC2)cc1 | inactive | –
CC(C(=O)O)c1ccc(C2CCCCC2)c2ccccc12 (stereo not given) | inactive | –
Cc1ccc(NC(=O)N2CCSc3ccccc32)cc1 | inactive | –
O=C(CN(C(=O)CCC(=O)Nc1nccs1)c1ccc(F)cc1)NCc1ccc2c(c1)OCO2 | inactive | –
CCOc1ccc(/C=N\NC(=O)c2c(C)nc3cc(C)ccn23)cc1 | inactive | –
CCc1nnc(NC(=O)C2CCN(C(=O)c3ccccc3C)CC2)s1 | inactive | –
CCCCn1c(N)c(N(CC)C(=O)c2ccc(N(C)S(=O)(=O)c3ccc(C)cc3)cc2)c(=O)[nH]c1=O | inactive | –
CCNC(=O)C1(C)CCCN(C(=O)c2c(C)noc2C)C1 (stereo not given) | inactive | –
C=CCn1c(SCC(=O)c2c(N)n(C)c(=O)n(C)c2=O)nc2sc(CC)cc2c1=O | inactive | –
Cc1ccnc2nc(C(=O)Nc3nnc(-c4ccccc4)o3)nn12 | inactive | –
C/C(=N\NC(=O)CSc1nc2ccccc2c(=O)n1-c1ccccc1C)c1cccs1 | 23.1 µM (active) | –
Cc1ccc(OCCCC(=O)Nc2ccc(S(=O)(=O)Nc3cc(C)nc(C)n3)cc2)cc1 | inactive | –
Cc1nn(C(C)C(=O)N2CCOCC2)c(=O)c2nn(-c3ccccc3)c(C)c12 (stereo not given) | inactive | –
Cc1cc2nc(C(F)(F)F)cc(-c3cccs3)n2n1 | inactive | –
COc1ccc(CCC(=O)Nc2ccc(Cl)c(S(=O)(=O)N3CCOCC3)c2)cc1OC | 23.1 µM (active) | –
Cc1ccc(Nc2c3c(nc4ccccc24)CCC3)cc1 | 11.6 µM (active) | –
COc1ccc(CCC(=O)NCCc2csc(-c3ccc(Cl)cc3)n2)cc1 | 23.1 µM (active) | –
CCOc1cccc(C(=O)Nc2nnc(-c3cccs3)s2)c1 | inactive | –
O=C(Nc1ccc([N+](=O)[O-])cc1)OCCc1ccccn1 | inactive | –
CN(N)c1nc(N2CCCC2)nc(N2CCCC2)n1 | inactive | –
CCOc1ccc(NS(=O)(=O)c2ccc(OCC(=O)NCCCOC)cc2)cc1 | inactive | –
CC(C)(C)NC(=O)C(CCc1ccccc1)n1c(=O)c(-c2ccccc2)nc2ccccc21 (stereo not given) | 5.17 µM (active) | –
O=C(C1=C(O)C(=O)N(Cc2ccccc2)C1c1ccco1)c1ccco1 (stereo not given) | inactive | –

Compound | Potency | activity change, negative = growth inhibition
CCCCn1c(SCC(=O)N2CCC(C(=O)OCC)CC2)nc2cc(S(N)(=O)=O)ccc21 | inactive | –
O=C(Nc1cccc(Cl)c1)OCc1ccccn1 | inactive | –
CN(C)NC(=O)c1csnc1-c1c(Cl)cccc1Cl | inactive | –
CCc1noc(C)c1C(=O)OCC(=O)c1ccc(NC(=O)CC(C)C)cc1 | 20.6 µM (active) | –
NC(=O)c1ccccc1N(Cc1ccccc1)S(=O)(=O)c1ccccc1 | inactive | –
CCOc1ccc(C(C)NC(=O)CN2C(=O)NC3(CCCCC3)C2=O)cc1OCC (stereo not given) | inactive | –
O=C1NC(c2ccccc2)=NC1(Nc1ccccn1)C(F)(F)F (stereo not given) | inactive | –
Cc1ccc(OCc2n[nH]c(=S)n2-c2ccccc2)cc1 | inactive | –
COC(=O)CNC(=O)C(CCSC)NC(C)=O (stereo not given) (Ac-[ξM]-Gly-OMe) | inactive | –
CSc1ccccc1NC(=O)c1cc(Cl)sc1Cl | inactive | –
O=C(/C=C/c1cccc(F)c1)NC1CC1 | inactive | –
O=C(CN1CCOCC1)N1CCCc2c1c(=O)oc1ccc(OCc3ccccc3)cc21 | 18.4 µM (active) | –
CC(C)(C)C(=O)c1c(N)[nH]c(C(=O)c2ccccc2)c1-c1ccc(F)cc1 | inactive | –
CCOC(=O)c1c(S(=O)(=O)N2CCC(C(=O)NCc3ccccc3OC)CC2)c(C)n(C)c1C | inactive | –
CC(C)(C(=O)NO)c1ccccc1 | inactive | –
CCN1C(=O)[C@H]2[C@@H](c3ccc(C)cc3)N3C(=O)N(c4cccc(Br)c4)C(=O)[C@@]3(CC)[C@H]2C1=O | inactive | –
CCCN(CCC)CCCNC(=O)Cn1cc2c(n1)-c1c(oc(C(=O)N3CCCC3)c1C)CC2 | inactive | –
Cc1cc(=O)[nH]c(SCc2ccc(Cl)cc2)n1 | inactive | –
COc1ccc(C(CC(=O)N2CCN(c3ccccc3)CC2)c2c(O)cc(OC)cc2OC)cc1 (stereo not given) | inactive | –
O=C(Nc1ccccc1N1CCOCC1)c1ccc(OCc2cscn2)cc1 | inactive | –
CCN(CC)c1ccc(/C=C/c2c(C)cnc3ccc(C)cc23)cc1 | 11.2 µM (active) | –
CC1CCCC(C)N1C(=O)COC(=O)COc1ccccc1C#N (stereo not given) | inactive | –
Cn1c(-c2ccco2)nc2cc3ccccc3cc21 | 11.6 µM (active) | –
CC(C)Nc1nc(NCCOc2ccccc2Cl)c2sccc2n1 | 18.4 µM (active) | –
O=C1CC[C@@H]2CC3(C[C@@H]4CCN1[C@H]24)Nc1cc([N+](=O)[O-])ccc1NC3=NC1CCCCC1 (stereo not given in full) | inactive | –
C/C(Nc1ccc2oc(=O)ccc2c1)=C1/C(=O)CC2[C@@H]1C2(C)C (stereo not given in full) | – | 6.03% [at 9.04 µM]
COc1ccc(Cn2c(=S)[nH]c3cc(C(=O)NCCCN4CCOCC4)ccc3c2=O)cc1 | inactive | –

Compound | Potency | activity change, negative = growth inhibition
O=C1N/C(=C/c2cccs2)C(=O)N1Cc1ccc(F)cc1 | inactive | –
CCN(CC)c1ccc2cc(C(N)=O)/c(=N\NC(=O)c3ccncc3)oc2c1 | 16.4 µM (active) | –
O=C(COC(=O)CCCSc1nc2ccccc2[nH]1)Nc1ccc(Oc2ccccc2)cc1 | inactive | –
N#CCCC(C#N)(c1cccnc1)N1CCOCC1 (stereo not given) | inactive | –
CCOC(=O)N1CCN(C(=O)C2CCN(S(=O)(=O)c3cc(Cl)ccc3OCC)CC2)CC1 | inactive | –
COc1cc(OC)c(C2=NOC(C(=O)Nc3c(C)n(C)n(-c4ccccc4)c3=O)C2)cc1Cl (stereo not given) | inactive | –
COc1ccc(-c2nnc(SCc3cccnc3)o2)cc1 | inactive | –
CCOc1ccccc1-c1nc(CN2CCC(C(=O)N3CCOCC3)CC2)c(C)o1 | inactive | –
O=c1ccc2cc(S(=O)(=O)Nc3ccccc3F)ccc2o1 | inactive | –
O=C(c1ccncc1)c1ccc([N+](=O)[O-])cc1 | inactive | –
Cc1cc(C)c(S(=O)(=O)N(C)CC(=O)NCC2CCCO2)c(C)c1 (stereo not given) | inactive | –
CN[C@@H]1[C@H](O[C@H]2[C@H](O[C@H]3[C@H](O)[C@@H](O)[C@H](N=C(N)N)[C@@H](O)[C@@H]3N=C(N)N)O[C@@H](C)[C@]2(O)CO)O[C@@H](CO)[C@H](O)[C@H]1O | inactive | –
Cc1cccn2c(=O)c3cc(C(=O)NC4CCCCC4)sc3nc12 | inactive | –
NC1=NC(c2cc(F)cc(F)c2)n2c(nc3ccccc32)N1 (stereo not given) | inactive | –
CC(Cc1ccccc1)C(=O)N(C)Cc1ccccc1 (stereo not given) | inactive | –
CCOc1ccccc1C(=O)Nc1ccc(S(=O)(=O)N2CCCCC2c2cccnc2)cc1 (stereo not given) | 18.4 µM (active) | –
O=C(Nc1ccc(-c2csc(Nc3cccc(C(F)(F)F)c3)n2)cc1)c1cccc(C(F)(F)F)c1 | 9.2 µM (active) | –
CC(=O)Nc1cccc(C(=O)OCC(=O)Nc2nnc(-c3ccccc3)o2)c1 | inactive | –
CC(=O)Nc1ccc(-c2ccnc3c2CC(C(=O)NC(C)C)O3)cc1 (stereo not given) | inactive | –
Cc1ccc(CCNC(=O)Cn2c(-c3cccs3)cc3cc(F)ccc32)cc1 | 18.4 µM (active) | –
Cn1cc(S(=O)(=O)N2CCN(c3ccc(F)cc3)CC2)c(=O)n(C)c1=O | inactive | –
C=C1C=C(C(F)F)n2ncc(C(=O)NCCc3ccccc3OC)c2N1 | 15.8 µM (active) | –
CCOC(=O)NN1C(=O)c2ccccc2NC1c1cccc(O)c1 (stereo not given) | inactive | –
Cc1oc2ccc(O)c(CN3CCOCC3)c2c1C(=O)Nc1cccc(Cl)c1C | 11.6 µM (active) | –
Cc1ccc(NC(=S)NC(=O)c2ccc(-c3ccccc3)cc2)cc1 | 6.51 µM (active) | –
O=C(COC(=O)c1ccccc1)c1ccc2c(c1)OCCO2 | inactive | –
O=C(O)c1cccc(S(=O)(=O)N2CC=C(c3ccccc3)CC2)c1 | inactive | –

Compound | Potency | activity change, negative = growth inhibition
NS(=O)(=O)c1ccccc1NC(=O)c1c(O)c2ccccc2[nH]c1=O | inactive | –
COc1ccc(OCC(=O)Nc2nnc(-c3ccco3)s2)cc1 | inactive | –
O=C(Cc1ccccc1)N/N=C/c1ccc(Cl)cc1Cl | inactive | –
CC(C)Oc1ccc(CN2CCC(n3nccc3NC(=O)c3cccnc3)CC2)cc1 | inactive | –
FC(F)(F)c1cc(-c2ccco2)nc(N2CCOCC2)n1 | inactive | –
CCCC(O)(c1ccccc1)C(c1ccccc1)c1ccccn1 (stereo not given) | inactive | –
CC1(C(=O)NCC2CCOCC2)Cc2c(-c3cccc(C(N)=O)c3)ccnc2O1 (stereo not given) | 25.9 µM (active) | –
CCOc1c(OC)cccc1C(=O)NCC1(c2ccccc2)CCCC1 | 5.8 µM (active) | –
CCCCCN(C(=O)CCC(=O)OCCOc1ccc(OC)cc1)c1c(N)n(CCCC)c(=O)[nH]c1=O | inactive | –
COc1cc(OC)c(N2CC(C(=O)Nc3cc(Cl)ccc3N3CCOCC3)CC2=O)cc1Cl (stereo not given) | 3.66 µM (active) | –
CNC(=O)c1ccc(CN(C)C(=O)c2cc(C3CC3)nc3c2cnn3C(C)C)cc1 | inactive | –
Cc1cc(C)c(S(=O)(=O)Nc2c(C)n(C)n(-c3ccccc3)c2=O)cc1[N+](=O)[O-] | inactive | –
CC(C)CCN1C(=O)c2ccc(C(=O)Nc3cccc(S(N)(=O)=O)c3)cc2C1=O | inactive | –
COC(=O)c1ccccc1NC(=O)Cn1c(=O)n(-c2cccc(C(F)(F)F)c2)c(=O)c2c(C)c(C)sc21 | inactive | –
O=C1c2ccccc2C(=O)N1CCC(O)C[N+](=O)[O-] (stereo not given) | inactive | –
Cc1ccc(C)c(C(=O)N2CCC(n3nccc3NC(=O)C3CC3)CC2)c1 | inactive | –
COc1ccccc1NS(=O)(=O)c1ccc(C(=O)N2CCN(c3ccccc3O)CC2)cc1 | 18.4 µM (active) | –
O=C(NCCOc1ccccc1)c1ccccc1F | inactive | –
CCOC(=O)C(C)n1cnc2c(nnn2-c2ccc(F)cc2)c1=O (stereo not given) | inactive | –
O=C(CCNS(=O)(=O)c1ccccc1C(F)(F)F)NCc1ccc2c(c1)OCO2 | inactive | –
Cc1cc(=O)n2nc(N3CCCC(C(=O)NCc4cccc(Cl)c4)C3)sc2n1 (stereo not given) | inactive | –
Cc1cc2ccccc2n1CCC(=O)O | inactive | –
COCCn1c(N)c(N(Cc2ccccc2)C(=O)C2CCCCC2)c(=O)[nH]c1=O | inactive | –
CC(C)(C)n1nnnc1C(c1ccccc1F)N1CCN(C(=O)c2ccco2)CC1 (stereo not given) | inactive | –
